Among the test systems are T-47D breast; BT-549 breast; MDA-MB-435 melanoma; SW-620 colon; MCF7 breast; HCC-2998 colon; KM12 colon.
Common to all, as to assay: NCI-60 one-dose screen, 48 h (100 = growth as untreated, 0 = no growth, -100 = all killed)
Another experiment has as its system HCT-116 colon. To be noted: 10 µM unless noted.

Values joined by “and” are separate entries in the source; they are usually repeats but may differ in a detail not shown here. Equal entries are not always repeated. This is part of a sample that, as a whole, favours compounds with a hit. Of some 83,000 tested, about 20% had one in any assay.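 Results are percent growth after 48 hours of single-concentration exposure. 100 means growth as in untreated cells, lower positive values show inhibition; negative values down to -100 show cell death.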 Active and inactive are the calls of the source. Rule for the calls: active = growth percent below 10; inactive = the rest.

Consider `CNC(=O)c1cc(Oc2ccc(CC(=O)Nc3cc(C(C)(C)C)nn3C)cc2)ccn1`, for which the growth was 57.4% (inactive) with T-47D breast (1 µM); 44.7% (inactive) in the experiment with T-47D breast (10 µM); 51.7% (inactive) in the experiment with T-47D breast (30 µM); 72.6% (inactive) in the experiment with BT-549 breast (1 µM); 82.4% (inactive) in the experiment on BT-549 breast (10 µM); 81% (inactive) in the experiment on BT-549 breast (30 µM). Moreover, the growth with MDA-MB-435 melanoma (1 µM) was 78.1% (inactive); in the experiment with MDA-MB-435 melanoma (10 µM), 61.8% (inactive); in the experiment on MDA-MB-435 melanoma (30 µM), 67.9% (inactive); in the experiment with SW-620 colon (1 µM) it was 106% (inactive); with SW-620 colon (10 µM), 87.2% (inactive); in the experiment on SW-620 colon (30 µM), 97.8% (inactive). Further, the growth in the experiment with MCF7 breast (1 µM) was 61.4% (inactive); in the experiment on MCF7 breast (10 µM), 53.5% (inactive); in the experiment on MCF7 breast (30 µM) it was 44.4% (inactive); in the experiment with HCC-2998 colon (1 µM), 107% (inactive); with HCC-2998 colon (10 µM), 75.3% (inactive); with HCC-2998 colon (30 µM), 101% (inactive). Further, the growth in the experiment on KM12 colon (1 µM) is 88.4% (inactive); in the experiment with KM12 colon (10 µM), 58.5% (inactive); in the experiment with KM12 colon (30 µM), 64.6% (inactive).

Regarding `Nc1ccn(C2OC(CO)C(O)C2O)c(=O)n1` (stereo unspecified), the growth in the experiment with T-47D breast (10 µM unless noted) is 55.5% (inactive) and 58.3% (inactive) and 101% (inactive).

`CC(C)(C)c1ccc(O)c(CNC2CCCCC2)c1`: the growth in the experiment with T-47D breast (10 µM unless noted) is 112% (inactive) and 75.9% (inactive); with BT-549 breast (10 µM unless noted), 85.1% (inactive); in the experiment with MDA-MB-435 melanoma (10 µM unless noted) it was 97.9% (inactive) and 96.6% (inactive); in the experiment with SW-620 colon (10 µM unless noted), 101% (inactive) and 98.5% (inactive); in the experiment with MCF7 breast (10 µM unless noted), 93% (inactive) and 93.8% (inactive); in the experiment on HCT-116 colon, 86.7% (inactive) and 88.3% (inactive). Moreover, the growth in the experiment on HCC-2998 colon (10 µM unless noted) was 52.7% (inactive) and 104% (inactive); with KM12 colon (10 µM unless noted), 105% (inactive) and 92.2% (inactive).

On to `CN(C)c1ccc2nc3ccc(=[N+](C)C)cc-3sc2c1`, for which the growth in the experiment on T-47D breast (10 µM unless noted) is 11.8% (inactive) and 4.2% (active) and 27.3% (inactive); in the experiment with BT-549 breast (10 µM unless noted) it was 60.2% (inactive) and 69.8% (inactive) and 71.9% (inactive); with MDA-MB-435 melanoma (10 µM unless noted), -43.7% (active) and -14% (active) and 52.5% (inactive); in the experiment with SW-620 colon (10 µM unless noted), 15.2% (inactive) and 15.3% (inactive) and 14.7% (inactive); in the experiment on MCF7 breast (10 µM unless noted) it was 12.7% (inactive) and -5.86% (active) and 7.47% (active); in the experiment with HCT-116 colon, 4.82% (active) and 4.09% (active) and 11.1% (inactive). The growth in the experiment on HCC-2998 colon (10 µM unless noted) was 49% (inactive) and 36.7% (inactive) and 53.9% (inactive); with KM12 colon (10 µM unless noted) it was 36.6% (inactive) and 33% (inactive) and 48.2% (inactive).

In the case of `NC(=O)NO`, the growth was 107% (inactive) and 46.6% (inactive) with T-47D breast (10 µM unless noted); 110% (inactive) and 41.5% (inactive) with BT-549 breast (10 µM unless noted); 98.5% (inactive) and 74.4% (inactive) with MDA-MB-435 melanoma (10 µM unless noted); 105% (inactive) and 78.4% (inactive) with SW-620 colon (10 µM unless noted); 96.9% (inactive) and 65.2% (inactive) with MCF7 breast (10 µM unless noted); 109% (inactive) and 67.6% (inactive) with HCT-116 colon. The growth is 111% (inactive) and 73.1% (inactive) in the experiment with HCC-2998 colon (10 µM unless noted); 100% (inactive) and 67.8% (inactive) in the experiment on KM12 colon (10 µM unless noted).

As for `CCN(CC)CCc1nc(-c2ccccc2)no1`, the growth with T-47D breast (10 µM unless noted) was 55.8% (inactive) and 81.1% (inactive); in the experiment on BT-549 breast (10 µM unless noted) it was 55.2% (inactive) and 103% (inactive); in the experiment on MDA-MB-435 melanoma (10 µM unless noted) it was 90.1% (inactive) and 99.3% (inactive); with SW-620 colon (10 µM unless noted), 73.3% (inactive) and 114% (inactive); in the experiment on MCF7 breast (10 µM unless noted) it was 58.5% (inactive) and 96% (inactive); in the experiment on HCT-116 colon, 85.5% (inactive) and 103% (inactive). Moreover, the growth in the experiment on HCC-2998 colon (10 µM unless noted) was 113% (inactive) and 111% (inactive); with KM12 colon (10 µM unless noted), 85% (inactive) and 111% (inactive).

For `CCOc1ccc2cc(-c3nn(CC4CCNCC4)c4ncnc(N)c34)ccc2c1`, the growth in the experiment with T-47D breast (10 µM unless noted) was 71% (inactive) and 34.2% (inactive); with BT-549 breast (10 µM unless noted), 86.1% (inactive) and 36.2% (inactive); with MDA-MB-435 melanoma (10 µM unless noted) it was 95.4% (inactive) and 14.9% (inactive); in the experiment with SW-620 colon (10 µM unless noted) it was 91.6% (inactive) and 37.3% (inactive); in the experiment on MCF7 breast (10 µM unless noted), 78.8% (inactive) and 46.2% (inactive); in the experiment with HCT-116 colon, 80.4% (inactive) and 16.4% (inactive). The growth with HCC-2998 colon (10 µM unless noted) is 110% (inactive) and 49.1% (inactive); with KM12 colon (10 µM unless noted) it was 14.5% (inactive) and 11.9% (inactive).

Take `Nc1cc2c(cc1N)-c1ccccc1C2`: the growth with T-47D breast (10 µM unless noted) is 80.8% (inactive) and 79.5% (inactive); in the experiment with BT-549 breast (10 µM unless noted) it was 64.1% (inactive) and 75.5% (inactive); with MDA-MB-435 melanoma (10 µM unless noted) it was 91.6% (inactive) and 94.1% (inactive); with SW-620 colon (10 µM unless noted), 108% (inactive) and 100% (inactive); in the experiment with MCF7 breast (10 µM unless noted), 81.2% (inactive) and 95% (inactive); with HCT-116 colon, 98.8% (inactive) and 100% (inactive). Moreover, the growth in the experiment with HCC-2998 colon (10 µM unless noted) is 102% (inactive) and 90.1% (inactive); in the experiment on KM12 colon (10 µM unless noted), 90% (inactive) and 97.1% (inactive).

As for `CCCCCCCCCCCCCCCc1cc(O)ccc1N`, the growth is -5.74% (active) and -86.4% (active) in the experiment with T-47D breast (10 µM unless noted); -36.3% (active) and 12.7% (inactive) in the experiment on BT-549 breast (10 µM unless noted); 99.4% (inactive) and 87.2% (inactive) with MDA-MB-435 melanoma (10 µM unless noted); 114% (inactive) and 108% (inactive) in the experiment with SW-620 colon (10 µM unless noted); 72.2% (inactive) and 35.3% (inactive) in the experiment on MCF7 breast (10 µM unless noted); 94.4% (inactive) and 91.4% (inactive) with HCT-116 colon. The growth with HCC-2998 colon (10 µM unless noted) is 96.4% (inactive) and 101% (inactive); in the experiment with KM12 colon (10 µM unless noted), 64.2% (inactive) and 72% (inactive).

As to `CCN(CC)CCCC(C)Nc1ccnc2cc(Oc3ccccc3)ccc12` (stereo unspecified), the growth in the experiment with T-47D breast (10 µM unless noted) is 28.8% (inactive) and 83.9% (inactive); with BT-549 breast (10 µM unless noted), 62.9% (inactive) and 86% (inactive); in the experiment with MDA-MB-435 melanoma (10 µM unless noted), 2.5% (active) and 24.4% (inactive); with SW-620 colon (10 µM unless noted), 55.8% (inactive) and 79.4% (inactive); in the experiment with MCF7 breast (10 µM unless noted) it was 55.3% (inactive) and 82.7% (inactive); in the experiment with HCT-116 colon, 32% (inactive) and 54.9% (inactive). Further, the growth in the experiment on HCC-2998 colon (10 µM unless noted) is 90.9% (inactive) and 77.7% (inactive); in the experiment with KM12 colon (10 µM unless noted), 78.5% (inactive) and 87.2% (inactive).

Source of the values: PubChem BioAssay (NCI).
